Values joined by “and” are separate entries in the source; they are usually repeats but may differ in a detail not shown here. Identical values can stand only once. This is part of a sample that, as a whole, favours compounds with a hit. Of some 83,000 tested, about 20% had one in any assay.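 The endpoint reported here, percent growth, reads 100 for growth as untreated, 0 for no net growth and -100 for all cells dead.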 Unmarked numbers belong to inactive results. Active and inactive are the calls of the source. How the source made its calls: active means growth percent below 10; inactive means the rest.
System: MDA-MB-468 breast
Assay: NCI-60 one-dose screen, 48 h (100 = growth as untreated, 0 = no growth, -100 = all killed)
Conditions: 10 µM unless noted

SMILES | growth
N#CC(C#N)=C(C#N)C#N | 102%
CC1(C)CN1P(=O)(N1CC1(C)C)N1CC1(C)C (stereo not given) | 106%
CNC(=O)Oc1ccc(C(C)(C)C)cc1OC(=O)NC | 88.4%
Cc1ccc(NC2=N[C@]34CC(=O)CC[C@]3(C)[C@H]3CC[C@]5(C)C(=O)CC[C@H]5[C@@H]3C[C@@H]4S2)c(C)c1 | 17%
C[C@]12CCc3sc(-c4cccc(F)c4)nc3C1=CC[C@@H]1[C@@H]2CC[C@]2(C)C(=O)CC[C@@H]12 | 29.2%
O=C(Nc1ccc(Br)cc1)c1cc(Br)cc(Br)c1O | -23.3% (active)
COC1OC(CO)C(O)C(O)[CH]1[Hg][O]C(C)=O (stereo not given) | 72.2%
COc1cc(/C=C\c2cc(OC)c(OC)c(OC)c2)cc(N/C=C\C(=O)c2ccc(OC(F)(F)F)cc2)c1OC | 27.2%
CN(C)c1ccc([N+](=O)[O-])c([N+](=O)[O-])c1 | 110% and 95.6%
COc1cc(/C=C/[N+](=O)[O-])cc(OC)c1 | -61.2% (active)
C[C@]12C[C@H](c3ccoc3)OC(=O)[C@H]1CC[C@@]1(C)[C@@H]2[C@H]2C=C[C@]1(O)C(=O)O2 | 105%
C=CC1=C[C@@H]2[C@@H]3O[C@]4(CC[C@H](O4)[C@@H](C)C[C@@H](O)C3=O)C[C@H](O)C3=NCC[C@@]32CC1 | -56% (active)
CC(C)(C)OOC(=O)/C=C\C(=O)OOC(C)(C)C | 108%
O=c1c2ccccc2nc(-c2ccccc2Cl)n1-c1nnc(C(F)(F)F)s1 | 19.7%
O=[N+]([O-])c1cc([N+](=O)[O-])c(Nn2c3ccccc3c3ccccc32)c([N+](=O)[O-])c1 | -8.42% (active)
CC1COC(=O)C1 (stereo not given) | 106%
N#CC1=C(N)Oc2cc3c(cc2C1c1cccs1)OCO3 (stereo not given) | 6.33% (active)
CC(=O)OCc1cc[c]([Hg][Cl])o1 | 21%
CC(C)[C@]12O[C@H]1[C@@H]1O[C@]13[C@]1(O[C@H]1C[C@H]1C4=C(CC[C@@]13C)C(=O)OC4)[C@@H]2OC(=O)OC(C)(C)C | -48.4% (active)
Cc1cc(-c2nc3cc(F)ccc3[se]2)cc(F)c1N | -39% (active)

SMILES | growth
Cn1cc(-c2csc(-c3cn(CCN4CCOCC4)c4ccc(F)cc34)n2)c2cccnc21 | 13.9%
C[C@H](O)CCC(=O)c1ccoc1 | 98.7%
O=C1NC(=O)C(=C/C=C/c2ccccc2)C(=O)N1 | 44.2%
COC(=O)[C@@]1(C)CC[C@]2(C)CC[C@]3(C)C4=CC(=O)c5c(cc(O)c(O)c5C)[C@]4(C)CC[C@@]3(C)[C@@H]2C1 | 30.1%
C[C@]12CCc3sc(Nc4ccc(F)cc4)nc3C1=CC[C@@H]1[C@@H]2CC[C@]2(C)C(=O)CC[C@@H]12 | 40.8%
O=C([O][Hg][c]1ccccc1)c1ccccc1 | -67.2% (active)
Nc1nc(N)c(-c2ccc(Cl)c(Cl)c2)c(/C=C/c2ccc(S(=O)(=O)F)cc2)n1 | 103%
CC(=O)O[C@@H]1CC[C@]2(C)[C@H]3CC[C@]4(C)C(=O)CC[C@H]4[C@@H]3C[C@@H]3SC(N)=N[C@@]32C1 | 29.6%
O=C1C=C2C(=CCOC2O)O1 (stereo not given) | -55.5% (active)
O=C(CCl)c1ccc([N+](=O)[O-])o1 | -49.5% (active)
NC1CN2CCC1CC2 (stereo not given) | 108%
COc1ccc(/C=C\c2cc(OC)c(OC)c(OC)c2)c(NS(=O)(=O)c2ccc(C)cc2)c1O | 23.2%
COC(=O)[C@@H](C)C[C@H](Cc1ccccc1)NC(=O)c1csc([C@@H](C[C@H](C(C)C)N(C)C(=O)[C@@H](NC(=O)C23CC(NC(C)=O)(C2)C3)C2CC2)OC(C)=O)n1 | 3.05% (active)
COc1cc(C=Nc2cccc(C(=O)O)c2)ccc1N(CCCl)CCCl | 46.6%
C#CC1(O)CCC2(C)C(CCC3C4CCC(=O)C4(C)CCC32)C1 (stereo not given) | 86.3%
COC(=O)CCP(CCC(=O)OC)c1ccccc1 | 105%
CCCCCCCOC(C(=O)OCCN(CC)CC)(c1ccccc1)c1ccccc1 | 79.7%
Cc1ccc(S(=O)(=O)F)cc1C(=O)O | 92.5%
CC(C)OC(=O)[C@H](C)NP(=O)(Oc1ccccc1)C1CCCN(O)C1=O (stereo not given in full) | 96.9%
CN1C(=O)NC(=O)C(N=Nc2ccc(Cl)cc2)C1=O (stereo not given) | 90.4%
